Screens as filed in PubChem.
EPAC1 antagonist: qHTS for Antagonist of cAMP-regulated guanine nucleotide exchange factor 3 (EPAC1): primary screen | AID 720709, 2013 | EPAC1 GEF assay, Rap1b-BODIPY-GDP exchange fluorescence | Rap guanine nucleotide exchange factor 3 (Homo sapiens), O95398 | Potency, µM (series often up to 115 µM), most hits filed as inhibitors | 360,000 tested, 0.14% active; also: nearly all actives have a fitted effect of over 50% in size
KCNH2 WT inh: qHTS for Inhibitors of KCHN2 3.1: Wildtype qHTS; Voltage-gated inwardly rectifying potassium channel KCNH2 (Homo sapiens), Q12809; U2OS, BacMam KCNH2, thallium flux FluxOr; active compounds read low; activity change, % at 1.84 µM; 340,000 tested, 0.37% active; AID 720551, 2013;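 active = maximum activity change below -70%; inconclusive = maximum activity change between -70% and -50%; inactive = maximum activity change above -50%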
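U2OS cells were transduced with wild-type KCNH2 virus (2.03 x 10^8 / mL) for 4 h at room temperature, then cultured overnight at 37 C. Thallium flux was read with FluxOr dye. Rate constants were normalized to DMSO controls.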
EPAC1 ag: qHTS for Agonist of cAMP-regulated guanine nucleotide exchange factor 3 (EPAC1): primary screen; 360,000 tested, 0.073% active; AID 720707, 2013; EPAC1 agonist qHTS, biochemical assay; response scale: 100% = response to 6.5 mM cAMP; Potency, µM (titrated, usually from 154 µM), most hits filed as activators; also: nearly all actives have a fitted effect of over 60% in size
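EPAC1 100 nM, Rap1B–BODIPY-GDP 250 nM, unlabeled GDP 50 uM; compound titration; 5 min RT; kinetic read ex480/em540 at 5-min intervals ×30 min; data normalized to 6.5 mM cAMP agonist control.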
EPAC2 ag: qHTS for Agonist of cAMP-regulated guanine nucleotide exchange factor 4 (EPAC2): primary screen; EPAC2 activation, biochemical qHTS; response scale: 100% = 6.5 mM cAMP response; Potency, µM (highest dose often 154 µM), actives largely listed as activators; 360,000 tested, 0.079% active; AID 720711, 2013; also: nearly all actives have a fitted effect of over 50% in size
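Readout is BODIPY fluorescence (480 nm excitation, 540 nm emission), which falls as labeled GDP is exchanged off Rap1B. EPAC2 at 100 nM acted on 250 nM RAP1B-BODIPY-GDP with 50 uM GDP present.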
KCNH2 3.1 block: qHTS for Inhibitors of KCHN2 3.1: Mutant qHTS. Potassium voltage-gated channel subfamily H member 2, brain isoform KCNH2 3.1 (human). 340,000 tested, 0.95% active. activity change, % (tested at about 1.8 µM). U2OS KCNH2 3.1, thallium flux FluxOr; active compounds read low. AID 720553, 2013;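 active = maximum activity change below -70%; inconclusive = maximum activity change from -70% to -50%; inactive = maximum activity change above -50%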;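 also: thallium influx rate constant from kinetic fluorescence after stimulation buffer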
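Normalized rate constant (relative to positive and negative DMSO controls) derived from a 2 min kinetic fluorescence read after stimulation; U2OS cells expressing the 3.1 isoform via virus at 1.77 x 10^8 /mL.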
EPAC2 antag: qHTS for Antagonist of cAMP-regulated guanine nucleotide exchange factor 2 (EPAC2): primary screen | Rap guanine nucleotide exchange factor 4 (Homo sapiens), Q8WZA2 | EPAC2 GEF exchange of Rap1B-BODIPY-GDP, fluorescence | Potency, µM (series often up to 114 µM), hits mostly inhibitors | 360,000 tested, 0.18% active; also: nearly all actives have a fitted effect of over 45% in size
A number is an active result; . = inactive; ? = inconclusive; / = not tested or not shown. In the library only some 1.4% were active in any assay of this set; here they are far more common. Unless noted, calls follow the shape of the dose curve; as a rule, active = well fitted curve in the direction sought with a large enough effect; inconclusive = small, poorly fitted or top-dose-only effect, or another doubt; inactive = no such curve, though single readings can be large; an effect the other way counts as inactive or inconclusive.

SMILES	EPAC1 antagonist	KCNH2 WT inh	EPAC1 ag	EPAC2 ag	KCNH2 3.1 block	EPAC2 antag
COc1ccc(S(=O)(=O)N2CCC(C(=O)NCCC(=O)NCc3ccncc3)CC2)cc1	.	.	.	.	.	.
CN(C[C@H](Cc1ccccc1)N(CCN(CCc1ccccc1)N=O)N=O)N=O	.	.	.	.	-200	.
Cc1csc(NC(=O)CSc2sc3c(O)cc(=O)[nH]c3c2C#N)n1	50µM	.	.	.	.	.
Cc1cc(O)c(C=Nc2ccc(Cl)cn2)c(=O)o1	.	.	.	.	.	.
O=C(O)c1cc(O)c2c(c1)[C@@H]([C@H]1c3cc(C(=O)O)cc(O)c3C(=O)c3c(O[C@@H]4O[C@H](CO)[C@@H](O)[C@H](O)[C@H]4O)cccc31)c1cccc(O[C@@H]3O[C@H](CO)[C@@H](O)[C@H](O)[C@H]3O)c1C2=O	35µM	.	.	.	.	?
CCOCCCNC(=O)CN1C(=O)CSc2ccccc21	.	.	.	.	-72	.
CC1(C(=O)NCCCN2CCCC2=O)CCN1CCc1ccccc1 (stereo not given)	.	/	.	.	/	.
COc1cccc2sc(=NC(=O)CS(=O)(=O)c3ccc(Cl)cc3)n(C)c12	.	.	.	.	.	.
CCCCn1c(N)c(N(CC(C)C)C(=O)C2=NN(c3ccccc3)C(=O)CC2)c(=O)[nH]c1=O	.	.	.	.	.	.
COc1cccc(N=CNc2cccc(OC)c2)c1	.	.	.	.	.	.
CCn1nnc(NC(=O)c2ccc(Br)o2)n1	.	.	.	.	.	.
CCCCN(C)C(=S)Nc1ccsc1C(=O)OC	.	.	.	.	-155	.
O=C(NNc1cccc(Cl)n1)c1cccnc1Cl	.	/	.	.	.	.
O=C(CSc1nncn1-c1ccccc1)Nc1ccccc1	.	.	.	.	.	.
COc1cc(NS(=O)(=O)c2ccc3[nH]c(=O)oc3c2)cc(OC)c1	.	.	.	.	-71.1	.
CN1CCN(C2=CC3=CC(=C(C#N)C#N)CCC3CC2)CC1 (stereo not given)	.	.	28µM	100µM	?	.
C[C@@]12C(=O)N(CC3CCCO3)CC(=O)N1[C@H]1c3cc(Cl)ccc3OC[C@@H]1[C@@H]2c1ccccc1 (stereo not given in full)	.	.	.	.	-93	.
CCn1c(N)[n+](CC(=O)Nc2ccc(SC(F)F)cc2)c2ccccc21	.	.	.	.	-92	.
CC(Sc1cccc[n+]1[O-])C(=O)Nc1ccc(Oc2ccccc2)cc1 (stereo not given)	.	.	.	.	.	.
CC(C)(C)NC(=O)NC(=O)CN1CCCc2ccccc21	.	.	.	.	-88	.
COc1cc(CN2CCC(CO)(Cc3cccc(C(F)(F)F)c3)CC2)ccc1F	.	.	.	.	.	.
Oc1ccc2ccccc2c1C=Nc1ccc(Cl)cn1	?	.	.	.	-114	.
CN(Cc1ccc(F)cc1)C(=O)c1cccc(NS(=O)(=O)c2ccccc2)c1	.	.	.	.	.	.
CCN1CCN(C(c2nnnn2Cc2ccc3c(c2)OCO3)C(C)C)CC1 (stereo not given)	.	.	.	.	.	.
